# RGS12 GoLoco inh: RGS12 GoLoco-Gai1 interaction inhibition | Gai1:RGS12 GoLoco peptide FP, rhodamine, 10 min | AID 880 | 230,000 tested, 0.44% active | Potency, µM (series often up to 61.6 µM), for inactives: at the top dose activity, negative = inhibition, hits mostly inhibitors; active = well fitted inhibition curve with a large enough effect, not every such curve was filed as active; inactive = no such curve, though single readings can be large or run the other way; also: % is scaled to controls: 0 for no effect and ±100 for the full control effect; nearly all actives have a fitted effect of over 30% in size
# Target sequence (P63096 whole entry, looked up): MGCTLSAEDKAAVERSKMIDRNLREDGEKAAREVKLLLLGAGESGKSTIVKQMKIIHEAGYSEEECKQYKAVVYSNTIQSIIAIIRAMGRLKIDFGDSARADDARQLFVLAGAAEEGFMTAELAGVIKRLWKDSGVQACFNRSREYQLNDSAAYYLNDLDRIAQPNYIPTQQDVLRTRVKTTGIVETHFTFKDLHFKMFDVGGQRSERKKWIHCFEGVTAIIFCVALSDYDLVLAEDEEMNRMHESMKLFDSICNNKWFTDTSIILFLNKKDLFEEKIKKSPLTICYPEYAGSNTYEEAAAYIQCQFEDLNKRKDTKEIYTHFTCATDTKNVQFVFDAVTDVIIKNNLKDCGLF
# Apoferritin bind: binds horse apoferritin like a general anesthetic. P02791. apoferritin/1-aminoanthracene competitive binding, fluorescence. Potency, µM (top dose mostly 77.5 µM), without a hit: top-dose activity change, negative = displacement, most hits filed as inhibitors. 350,000 tested, 0.074% active; also: % is scaled to controls: 0 for no effect and ±100 for the full control effect; nearly all actives have a fitted effect of over 20% in size
# Target sequence (P02791 2-175 limits assumed): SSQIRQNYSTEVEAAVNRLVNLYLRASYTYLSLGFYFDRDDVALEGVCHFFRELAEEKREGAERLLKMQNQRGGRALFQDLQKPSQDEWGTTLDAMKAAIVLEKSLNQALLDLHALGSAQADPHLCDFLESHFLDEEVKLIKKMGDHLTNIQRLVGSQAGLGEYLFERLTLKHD
#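 Concentration-response curves derived by four-parameter Hill fitting of normalized fluorescence, where compounds displaced 1-AMA from 10 uM horse apoferritin following a brief 10 min room-temperature incubation; propofol titration acted as positive control.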
# ERG-DNA inh: inhibitors of human ERG Ets domain-DNA interaction. P11308. 370,000 tested, 0.028% active. fluorescence polarization, His-ERG Ets domain / labelled DNA. Potency, µM (titrated, usually from 76.9 µM), for inactives: at the highest dose FP activity, negative = inhibition, most hits filed as inhibitors; active = well fitted inhibition curve with a large enough effect in the polarisation, with a control signal flat; inconclusive = small, poorly fitted or top-dose-only effect, or effect the other way, or a change in a side signal; inactive = no such curve, though single readings can be large or run the other way; the % refers to the polarisation;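 also: polarization taken with two DNA probes labelled with fluorescein and Texas red; % of control where 0% means no effect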
#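 His-tagged ERG Ets domain (1 uM in the protein solution; 300mM KCl, 50mM Tris-HCl, 1mM EDTA, 1mM DTT, pH 7.5) received compound, then a probe mix of 5 nM fluorescein-DNA and 100nM Texas-615-DNA. Fluorescence polarization was read for both dyes.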
# BRCA1 expr up: increases BRCA1 expression | MCF7-BRCA1-FFLuc reporter, luminescence, 48 h; response scale: scaled: vehicle 0%, 10 µM genistein 100% | Potency, µM (titrated, usually from 46.1 µM), for inactives: top-dose activation, most hits filed as activators | 380,000 tested, 1.1% active | AID 624202; also: nearly all actives have a fitted effect of over 80% in size
#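 Cells: MCF7-BRCA1-FFLuc, 2000/well. Exposure: 48 h, 37 °C, 5% CO2. Read: luminescence, 15 min post-substrate. Controls: genistein 10 microM (maximal activation), DMSO (neutral).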
# * = called active by the depositor; ? = inconclusive; . = no result given; ! = not active in a repeat; [ ] = another dose, or the depositor's remark. Hits are enriched below; roughly 1.2% of the tested compounds scored in any of these assays. Unless noted, calls follow the shape of the dose curve; as a rule, active = well fitted curve in the direction sought with a large enough effect; inconclusive = small, poorly fitted or top-dose-only effect, or another doubt; inactive = no such curve, though single readings can be large; an effect the other way counts as inactive or inconclusive. Potency is read from the fitted curve at half-maximal effect.
SMILES,RGS12 GoLoco inh,Apoferritin bind,ERG-DNA inh,BRCA1 expr up
O=C(NCC(O)c1ccccc1)c1cccs1 (stereo not given),.,-7%,1%,7.1µM*
CC1(C)CCC(=O)N2CC[C@H]3C[C@H](OC(=O)Nc4ccc5c(c4)OCO5)C[C@@H]1[C@H]32,.,-4%,7%,11µM*
COc1ccc(CCn2c3c(c(=O)[nH]c2=S)CN(Cc2ccccc2)CN3)cc1OC,.,.,.,0%
CCOC(=O)c1cccc(NC(=O)CSc2ncc3c(n2)-c2ccc(Cl)cc2N(Cc2ccccc2)S3(=O)=O)c1,.,-7%,0%,-61%
C[N+]1(CCCCC[N+]2(C)CCCC2)CCCC1,7%,5%[29.3 µM],.,.
O=C(OCc1ccccc1)N1CCN(/[N+]([O-])=N/Oc2ccc([N+](=O)[O-])cc2[N+](=O)[O-])CC1,.,.,.,0%
CCOCC(=O)Nc1nc2ccccc2s1,7%,-15%,-5%,7.9µM*
COc1cccc(C(=O)N(C)C(C)c2nc3ccccc3s2)c1 (stereo not given),.,-17%,8%,9%
COc1ccc(-c2nn(-c3ccccc3)cc2C(=O)O)cc1,1%,2%,7%,1%
CC(C)(C)S(=O)(=O)c1cnc(N2CCCCC2)nc1N,4%,-19%,14%,54%
Cc1nc2ccccc2nc(=O)c1NNc1ccccc1,-3%,-20%,-7%,5µM*!
CCN(N=O)c1ccc(/C=C2\C=Cc3ccccc32)cc1,.,.,.,15%
CCOC(=O)N1CCc2c(sc3c2c(=O)n(Cc2ccccc2)c(=O)n3Cc2ccccc2Cl)C1,.,3%,2%,.
CC(=O)c1ccc(Nc2ccc(-c3ccccc3C)nn2)cc1,186%,-16%,5%,6.3µM*
O=C(CNc1cccc(F)c1)N1CCc2ccccc2C1,.,-22%,0%,7.9µM*
Cc1ccc(C(=O)O/N=C(\N)c2ccc(C(F)(F)F)cn2)cc1,.,38%,-5%,?
CC(C)OCCOc1ccc2oc(-c3ccco3)cc(=O)c2c1,.,7%,-12%,8.9µM*
O=C(CCSc1ccc(Cl)cc1)N1CCOCC1,3%,-3%,6%,7.9µM*
Cc1cc(C(=O)COC(=O)Cc2c(F)cccc2Cl)c(C)n1C,.,.,.,5µM*
Cc1nc([N+](=O)[O-])cn1CC(O)c1ccc2c(c1)OCCO2 (stereo not given),.,.,.,0%
CC(C)(C)Cc1nc(-c2ccccn2)no1,9%,-3%,-11%,10µM*
Cc1[nH]c2ccccc2c1/C=C/c1cc[n+](C)cc1,2.8µM*,-5%,6%,-61%
Oc1ccccc1C1C=C(c2ccc3c(c2)OCO3)NC(c2cccc(F)c2)N1 (stereo not given),.,.,.,-4%
Nc1nc(SCC(=O)O)[nH]c(=O)c1N,1%[14.2 µM],.,.,.
CCOc1ccc(N(CC(=O)Nc2ccc(C)cc2)S(C)(=O)=O)cc1,.,-9%,-1%,8.9µM*
SMILES,RGS12 GoLoco inh,Apoferritin bind,ERG-DNA inh,BRCA1 expr up
Cc1ccc(OCCn2nnc3ccccc32)cc1C,.,?,6%,4.5µM*
CCOc1ccc(N(CC(=O)Nc2cccc(Br)c2)S(C)(=O)=O)cc1,.,-20%,-7%,36%
COc1cccc(C=NN2CCCCCC2)c1OC,.,.,4%,11µM*
COc1ccc(/C=C/C(=O)Nc2cc(C)on2)cc1,-8%,36%,-12%,4.5µM*
C[N+](C)(C)C/C=C1/COCO1,10µM*,-2%,4%,-4%
COc1ccc2cc(C(=O)c3ccccc3)c(=O)oc2c1,-5%,-14%,.,74%
O=C(CSCc1ccccc1)N1CCN(c2ccc(F)cc2)CC1,9%,-13%,.,26%
C=CCn1cccc(C(=O)Nc2ccc(Cl)cc2)c1=O,.,0%,9%,5.6µM*
CCCOc1ccc(CNC(=O)Cc2cccs2)cc1,.,-4%,8%,7.9µM*
CCc1ccc(NC(=O)Nc2ccc3c(c2)CCC3)cc1,.,-1%,12%,3.5µM*
O=C(COC(=O)c1ccc(O)cc1)c1ccc2c(c1)OCCO2,.,.,-2%,10µM*
CN1CCC(=O)N(C(CSc2ccc(Br)cc2)c2ccccc2)CC1 (stereo not given),.,-7%,.,.
CCOC(=O)c1ccc(N2C(=O)c3n[nH]c(-c4ccco4)c3C2c2ccc(OCC)cc2)cc1 (stereo not given),.,-8%,0%,.
N#Cc1ccccc1NC(=O)CSc1nccn1CCc1ccccc1,2%,-12%,2%,11µM*
Cc1cc(OCCn2cnc3ccccc3c2=O)ccc1[N+](=O)[O-],-1%,-6%,3%,5%
Cc1c(/C=C/C(=O)c2ccccc2)cnn1C,3%,-18%,2%,?
O=c1[nH]ncc2ccccc12,0%,.,.,.
C=CCC(C)(NCc1ccccc1)C(=O)OCC (stereo not given),6%,.,.,.
O=C(CNC(=O)c1cccs1)OCC(=O)c1ccc2ccccc2c1,-7%,14µM*,-11%,8%
COc1ccc(C2=NC(c3ccc(Cl)cc3)C(c3ccc(Cl)cc3)N2C(=O)N2CCNC(=O)C2)c(OC(C)C)c1 (stereo not given),.,-7%,.,.
CC(=O)c1ccc(NC(=O)CSCCO)cc1,4%,-2%,-10%,28%
N#Cc1c(N)nc2c(c1N)CC(CO)O2 (stereo not given),-5%,-8%,4%,0%
COc1cc(C(=O)O[C@H]2C/C(C)=C/CC/C(C)=C/[C@@H](O)C2C(C)C)ccc1O (stereo not given in full),.,-15%,.,.
Cc1ccccc1OCC(=O)Nc1ccc2c(c1)C(=O)c1ccccc1C2=O,0%,-16%,-3%,5µM*
O=C(O)COCCN1CCN([C@@H](c2ccccc2)c2ccc(Cl)cc2)CC1,12%[21.6 µM],-8%[29.3 µM],.,.
SMILES,RGS12 GoLoco inh,Apoferritin bind,ERG-DNA inh,BRCA1 expr up
O=C1CCCC2=C1C(c1ccc(Cl)cc1)N=C(Nc1nc3ccccc3o1)N2 (stereo not given),.,.,.,-7%
Cc1ccc(S(=O)(=O)Oc2ccc(N=Nc3ccc(-c4ccc(N=Nc5c(O)ccc6cc(S(=O)(=O)O)cc(S(=O)(=O)O)c56)c(C)c4)cc3C)cc2)cc1,152%,.,.,.
Cc1c(C(=O)NC2CCC(C)CC2)oc2ccccc12 (stereo not given),.,-5%,4%,5µM*
Cn1c2ccccc2c(=O)c2cc(C#Cc3ccccn3)ccc21,.,-8%,-7%,?
O=c1ccc(-c2ccccc2)nn1Cc1ccc(Cl)cc1,.,.,-12%,-4%
O=C(NCc1ccco1)c1ccc(COc2cc(Cl)ccc2Cl)cc1,5%,-4%,-5%,7.9µM*
O=C(Nc1ccc2c(c1)OCO2)c1ccc2nc[nH]c2c1,10%,-22%,-7%,5.6µM*
O=S(=O)(Nc1cccc(-c2ccc(N3CCCCCC3)nn2)c1)c1ccccc1Cl,.,-6%,-6%,75%
CN(C)c1nc(NC2CCC(NC(=O)c3ccc(F)c(F)c3)CC2)nc2ccccc12 (stereo not given),.,-2%,.,.
c1ccc(CSc2n[nH]c(-c3ccco3)n2)cc1,5%,-21%,-5%,11µM*

# Screens deposited in PubChem BioAssay by National Center for Advancing Translational Sciences (NCATS).
